Screening results from PubChem.
A488 fluor: A488 region autofluorescence; 59,000 compounds, 0.1% hits; compound autofluorescence, A488 spectral region, dye equivalency; Compound Type: qHTS ECL - MLSMR; AID 591; max dye equivalency, M
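Compound autofluorescence was read in 100 mM Tris pH 8.0 after 15 min at room temperature, ex 480 nm/em 540 nm. Intensities were converted to A488 dye-equivalent concentration using an on-plate six-point A488 standard curve.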
Fluorescein autfl: fluorescein region autofluorescence | 59,000 compounds, 0.91% hits | Compound autofluorescence, 480/540 nm, fluorescein-equivalent; hits give high values | max fluorescein-equivalent concentration, M; in the data active = max fluorescein-equivalent concentration above about 10 nM; inconclusive = between about 1.1 nM and that limit
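Normalized response (dye-equivalent concentration) derives from comparing each well's 540 nm emission, under 480 nm excitation, with plate-resident fluorescein standards. Compounds were held in 100 mM Tris, pH 8.0, for 15 min at room temperature.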
Resorufin autofl: resorufin region autofluorescence; Compound fluorescence, resorufin region 547/598 nm, buffer; hits give high values; max dye-equivalent concentration, M; 59,000 compounds, 0.04% hits; AID 588
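Compounds in 100 mM Tris buffer, pH 8.0, incubated 15 min at room temperature, then read with 547 nm excitation and 598 nm emission filters. Fluorescence was converted to dye-equivalent concentration using an on-plate six-point resorufin standard curve.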
Rhodamine fluor: rhodamine region autofluorescence; Rhodamine-region fluorescence, 547/598 nm, Tris buffer; hits give high values; max dye-equivalent concentration, M; 59,000 compounds, 0.05% hits; AID 594; in the data active = max dye-equivalent concentration above about 11 nM; inconclusive = between about 1.1 nM and that limit
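qHTS spectral profiling of compounds without any target or enzyme present, in pH 8.0 Tris buffer; plates were read after a 15-minute room-temperature incubation using the rhodamine-region filter set.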
TexasRed autofl: compounds fluorescent in Texas Red spectral region; Compound fluorescence, Texas Red channel, 547/618 nm; hits give high values; max dye-equivalent concentration, M; 59,000 compounds, 0.06% hits; AID 587; in the data active = max dye-equivalent concentration above about 10 nM; inconclusive = between about 1.1 nM and that limit
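Pin-transferred compounds and Texas Red standards go into 100 mM Tris buffer, pH 8.0. After 15 min at room temperature, plates are imaged with 547/618 nm filters. Each value is a dye-equivalent concentration derived from the per-plate dye curve.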
Starred values were filed as active, the others as inactive; i = inactive; ? = inconclusive; ! = a repeat was not active. An excerpt weighted towards active compounds, which were near 0.9% of everything screened. Unless noted, the rule behind the calls is not given here.

SMILES	A488 fluor	Fluorescein autfl	Resorufin autofl	Rhodamine fluor	TexasRed autofl
NC(=O)c1cc2ccc(O)cc2oc1=NCc1ccccc1	1.5e-08M*	2.7e-07M*	i	i	i
CCN1CCc2c(sc3c2c(NCc2ccco2)nc2nnnn23)C1	i	1.3e-08M*	i	i	i
CCn1cc(C(=O)NCc2ccccn2)c(=O)c2cc(S(=O)(=O)N3CCCCC3)ccc21	i	1.7e-08M*	?	?	?
CCCCC/C=C\C[C@H](O)/C=C\c1cccc(C[C@H](O)CCCCO)n1	i	?	i	i	i
N#Cc1c(N)sc(=S)c2c1CCCC2	?	6.8e-08M*	i	i	?
COc1cc(/C=C\C(=O)CC(=O)/C=C\c2ccc(O)c(OC)c2)ccc1O	i	?	i	i	i
CCN(CC)c1ccc(C=N/C(C#N)=C(\N)C#N)cc1	2.6e-08M*	5e-07M*	i	?	?
CCOc1ccccc1-n1c(SCC(N)=O)nnc1-c1cccnc1	i	i	i	i	i
CCn1c(CSc2nnc3ccccn23)nc2cc(C(=O)O)ccc21	i	1.4e-08M*	4.7e-08M*	7.1e-08M*	1.1e-07M*
CCn1cc(C(=O)NCc2ccco2)c(=O)c2cc(S(=O)(=O)N3CCCCCC3)ccc21	i	i	i	i	i
CCOC(=O)N1CCN(c2cc(NCCC(=O)O)c3c4c(onc24)-c2ccccc2C3=O)CC1	?	8e-08M*	i	?	?
CC[C@]1(O)C[C@H]2CN(CCc3c([nH]c4ccccc34)[C@](C(=O)OC)(c3cc4c(cc3OC)N(C)[C@@H]3[C@](O)(C(=O)OC)[C@H](OC(C)=O)[C@]5(CC)C=CCN6CC[C@]43[C@@H]65)C2)C1	i	?	i	i	i
O=C(COC(=O)c1cnccn1)Nc1ccc(Cl)cc1	i	1.1e-08M*	i	i	i
COc1ccc2c(c1)CCC1C2CC[C@]2(C)[C@H](NCCCCCCN3C(=O)C=CC3=O)CC[C@@H]12 (stereo not given in full)	i	?	i	i	i
C/C(=C\COc1cc(=O)[nH]c2ccccc12)CC[C@@H](O)C(C)(C)O	i	i	i	i	i
Cc1ccc(N2C(=O)[C@@H]3[C@H](C2=O)C2CCCN2[C@@H]3C(=O)c2ccccc2)cc1 (stereo not given in full)	i	?	i	i	i
O=C(c1ccc(Cl)cc1)C1C2C(=O)N(c3ccccc3)C(=O)C2C2CCCN21 (stereo not given)	?	5.2e-08M*	i	i	i
CC(=O)N1CC=C2C(C#N)=C(N)C(C#N)(C#N)[C@H](c3ccoc3)[C@H]2C1	i	3.1e-08M*	i	i	i
CN1C[C@@H](O)[C@@H](O)[C@@H](O)[C@@H]1CO	i	i	i	i	i
CCOC(=O)N1CCN(c2c(NCCCN(CC)Cc3ccccc3)c(=O)c2=O)CC1	i	i	i	i	?
COc1ccc2c(c1)c1c(C)c3cnccc3c(C)c1n2CCCN	i	i	i	i	i
[O-][n+]1c(CN2CCCCC2)nc2cccc3c2c1-c1ccccc1-3	i	1.7e-08M*	i	i	i
Nc1nc(N)nc(CCCCc2nc(N)nc(N)n2)n1	i	i	i	i	?
CN1[C@@H]2CC[C@H]1CC(OC(=O)[C@@H](CO)c1ccccc1)C2 (stereo not given in full)	i	3e-08M*!	i	i	?
Cc1nc(NCc2ccco2)c2c3c(sc2n1)CCC3	i	i	i	i	i
SMILES	A488 fluor	Fluorescein autfl	Resorufin autofl	Rhodamine fluor	TexasRed autofl
C#CCN1C(C)=C(C(=O)OC)[C@@H](c2cccc([N+](=O)[O-])c2)C(C(=O)OCC)=C1C	i	i	i	i	i
COc1ccccc1/C=c1\sc2nc(-c3ccco3)nn2c1=O	i	i	i	i	i
COc1cc2c(cc1O)CC[C@@H]1[C@@H]2CC[C@@]2(C)[C@H](O)CC[C@H]12	i	?	i	i	i
Cc1nc2ccc(Cl)cc2nc(C)/c1=N\O	?	1.1e-07M*	i	i	?
NC(=O)c1cc2ccc(O)cc2oc1=Nc1ccccc1	i	?	i	i	i
CCOC(=O)N1CCN(Cc2nc3c(c(=O)n(C)c(=O)n3C)n2CCCc2ccccc2)CC1	?	5.6e-08M*	?	?	?
CN1CC=C2C(C#N)=C(N)C(C#N)(C#N)C(c3cccc(Cl)c3Cl)C2C1 (stereo not given)	?	3.9e-08M*	i	i	?
CC(=O)N1CC=C2C(C#N)=C(N)C(C#N)(C#N)C(C)C2C1 (stereo not given)	i	?	i	i	i
